Inconclusive results are not listed. Values without a mark were called inactive. The call rests on the fitted dose curve; in most records, active means well fitted inhibition curve with a large enough effect; inconclusive means small, poorly fitted or top-dose-only effect; inactive means no such curve, though single readings can be large or run the other way.
System: Zika virus NS2B-NS3 protease (unlinked complex)
Experiment: Primary screen GU Rhodamine qHTS for Zika virus inhibitors: Unlinked NS2B-NS3 protease assay (AID 1347159); further: nearly all actives have a fitted effect of over 60% in size
Conditions: Recombinant ZIKV NS2B-NS3 protease, Rhodamine110 substrate fluorescence; series mostly up to 107 µM; activity change, negative = inhibition: at the top concentration
Method in brief: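 Compounds, tested up to 114 microM, were incubated for 15 minutes with 25 nM unlinked NS2B-NS3 protease at pH 8.0. Cleavage of 1.5 microM Rhodamine110 substrate was then followed by fluorescence for 15 minutes.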
On the % scale 0 is the no-effect control and ±100 the full control effect.

| SMILES | activity change, negative = inhibition |
| --- | --- |
| CN[C@H](CC(C)C)C(=O)N[C@H]1C(=O)N[C@@H](CC(N)=O)C(=O)N[C@H]2C(=O)N[C@H]3C(=O)N[C@H](C(=O)N[C@H](C(=O)O)c4cc(O)cc(O)c4-c4cc3ccc4O)[C@H](O[C@H]3C[C@](C)(N)[C@@H](O)[C@H](C)O3)c3ccc(c(Cl)c3)Oc3cc2cc(c3O[C@@H]2O[C@H](CO)[C@@H](O)[C@H](O)[C@H]2O[C@H]2C[C@](C)(NCc3ccc(-c4ccc(Cl)cc4)cc3)[C@@H](O)[C@H](C)O2)Oc2ccc(cc2Cl)[C@H]1O | 0% [at 32.5 µM] |
| FC(F)(F)c1ccc(Nc2nc(-c3c(C(F)(F)F)nc4ccccn34)cs2)cc1 | 70.7% |
| COc1c2c(c(C)c3c1C(=O)OC3)O[C@@]1(C)CC(O)C(C(C)(C)O)[C@](C)(CCC(=O)O)[C@H]1C2 (some centres undefined) | 3.01% [at 57.1 µM] |
| C#CCN(Cc1cc2c(=O)n(C)c(CN3CCN(C)CC3)nc2cc1Cl)c1ccc(C(=O)NCc2cccnc2)cc1 | 0.631% |
| CC(=O)N1CCc2ccc(O)c(OC3OC(COC4OCC(O)(CO)C4O)C(O)C(O)C3O)c2C1Cc1ccc(O)cc1 (centres undefined) | 5.15% [at 32.5 µM] |
| C=C[C@H]1CN2CC[C@H]1C[C@@H]2C(O)c1ccnc2ccc(OC)cc12 (some centres undefined) | 22.1% |
| O=C(O[C@H]1[C@@H]2C=CO[C@@H](O[C@@H]3O[C@H](CO)[C@@H](O)[C@H](O)[C@H]3O)[C@@H]2[C@@]2(CO)O[C@@H]12)c1ccccc1 | -10.5% [at 57.1 µM] |
| COc1ccc(C2(O)CCC(N3CC[C@@H](NC(=O)CNC(=O)c4cccc(C(F)(F)F)c4)C3)CC2)cn1 (some centres undefined) | 54.6% |
| CC1(C)CC[C@]2(C(=O)O[C@@H]3O[C@H](CO)[C@@H](O)[C@H](O)[C@H]3O)CC[C@]3(C)C(=CCC4[C@@]5(C)CC[C@H](O[C@@H]6O[C@H](C(=O)O)[C@@H](O)[C@H](O)[C@H]6O)[C@@](C)(CO)C5CC[C@]43C)C2C1 (some centres undefined) | 2.87% [at 32.5 µM] |
| COc1ccc2[nH]c3c(-c4cccc5ccccc45)nccc3c2c1 | 9.19% |
| C[C@H]1CC[C@@H]2N(C1)C[C@@H]1[C@H]([C@@H](O)[C@H](O)[C@]3(O)[C@H]1C[C@@]14OC5(O)[C@@H](C[C@@H](O)[C@@H]31)[C@]4(C)CC[C@@H]5O)[C@]2(C)O | 2.48% [at 57.1 µM] |
| C[C@@]1(O)[C@H](O)[C@@H](CO)O[C@H]1n1ccc(N)nc1=O | -12.6% |
| OC[C@H]1O[C@@H](OCCc2ccc(O)cc2)[C@H](O[C@@H]2OC[C@](O)(CO)[C@H]2O)[C@@H](O)[C@@H]1O | 10.4% [at 57.1 µM] |
| Cc1cnc(Nc2ccc(F)cc2Cl)nc1-c1c[nH]c(C(=O)NC(CO)c2cccc(Cl)c2)c1 (centres undefined) | 81.9% |
| C=CC(=O)Nc1cccc(CN2C(=O)N(c3c(Cl)c(OC)cc(OC)c3Cl)Cc3cnc(NCCCCN(CC)CC)nc32)c1 | 72% |
| COC(=O)[C@H](O)[C@H]1C(C)(C)[C@H](OC(=O)C(C)C)[C@@]2(O)C(=O)[C@]1(C)C1CC[C@]3(C)C(CC(=O)O[C@H]3c3ccoc3)[C@]13O[C@@H]32 (some centres undefined) | 25.4% [at 32.5 µM] |
| CC1=CC2/C=C(\C)CC[C@@H](O)[C@@H](O)[C@@H]3O[C@@H]3C(=O)[C@]23C(=O)N[C@@H](CC(C)C)[C@@H]3[C@@H]1C (some centres undefined) | 9.87% [at 57.1 µM] |
| COC(=O)CC(O)C1OC(c2ccccc2)C(O)C1O (centres undefined) | -9.68% |
| COC(=O)C1(C)c2[nH]c3ccccc3c2CCN1C(=O)CCl (centres undefined) | 60% |

Source: PubChem BioAssay (NCATS)
